Bioassay records: PubChem BioAssay, NMMLSC
In the library only some 1.3% were active in any assay of this set; here they are far more common.
RPL19A-GFP yeast – alters RPL19A-GFP fluorescence in TOR pathway yeast screen; hit rate 0.3% among 330,000; AID 2025; S. cerevisiae RPL19A-GFP strain, flow cytometry, 3 h; hits give low values; percent response vs DMSO, % at 10 µM;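 active = percent response vs DMSO below 50%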;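 also: median channel GFP fluorescence of the barcoded RPL19A-GFP strain; lower means less RPL19A-GFP as with rapamycin TOR inhibition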
CIT2-GFP yeast – alters CIT2-GFP fluorescence in TOR pathway yeast screen. S. cerevisiae CIT2-GFP strain, flow cytometry, 3 h; 100 means same as DMSO wells. GFP response vs DMSO, % at 10 µM. hit rate 0.065% among 320,000. AID 2029;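 active = GFP response relative to DMSO above a set limit, near the screen mean plus 3 SD, cut at about 150% in these data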;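 also: ratio of well median GFP fluorescence to mean of DMSO wells on the plate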
LAP4 TOR yeast – yeast TOR pathway LAP4-GFP modulation; S. cerevisiae LAP4-GFP multiplex, flow cytometry GFP, 3 h; median GFP as percent of DMSO wells; GFP response vs DMSO, % at 10 µM; hit rate 0.34% among 320,000; AID 2023;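 active = GFP response vs DMSO above a set limit, about the screen mean plus 3 SD, cut at about 150% in these data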
AGP1-GFP MLPCN – modulators of TOR pathway AGP1-GFP in S. cerevisiae; S. cerevisiae AGP1-GFP multiplex flow cytometry, 3 h; GFP as percent of DMSO wells; GFP response vs DMSO, % at 10 µM; hit rate 0.02% among 320,000; AID 2066;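 active = GFP response relative to DMSO above a set limit, near screen average plus 3 SD, cut at about 150% in these data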;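 also: median GFP channel fluorescence of the gated AGP1 strain per well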
Efflux pump mplx – blocks antifungal efflux pumps in multiplex yeast assay; inhibition, % at 10 µM; AID 485275; S. cerevisiae Candida pump triplex, Nile Red efflux; hit rate 0.44% among 330,000;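 active = plate passing quality check with inhibition over a set limit, or well fluorescence over plate mean plus 4 SD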;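 also: Nile Red retained in pooled yeast measured as flow cytometry median fluorescence; higher means more Nile Red kept so more efflux inhibition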
MEP2-GFP yeast – alters MEP2-GFP fluorescence in TOR pathway yeast screen; S. cerevisiae MEP2-GFP strain, flow cytometry GFP, 3 h; 100% = DMSO control level; GFP response vs DMSO, % at 10 µM; hit rate 0.51% among 330,000;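 active = GFP response versus DMSO above a set limit, roughly screen mean plus 3 SD, cut at about 180% in these data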;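 also: median GFP fluorescence of the barcode-gated MEP2-GFP cells per well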
LAP4-GFP pick2 – reconfirmed LAP4-GFP TOR pathway modulator in yeast | GFP response vs DMSO, % at 10 µM | S. cerevisiae LAP4-GFP strain, flow cytometry GFP, 3 h | shares compounds with LAP4 TOR yeast | AID 2621 | hit rate 20% among 590;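 active = GFP signal as percent of the solvent control above about 150%, meaning raised reporter expression, limit read from the data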
MEP2-GFP pick2 – reconfirmed MEP2-GFP TOR pathway modulator in yeast | shares compounds with LAP4 TOR yeast | S. cerevisiae MEP2-GFP strain, flow cytometry GFP, 3 h | GFP response vs DMSO, % at 10 µM | hit rate 10% among 590 | AID 2622;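 active = GFP signal above 150% of the solvent control wells, that is a rise of more than half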;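 also: median channel GFP fluorescence of all gated yeast cells per well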
RPL19A GFP CP2 – reconfirmed modulator of RPL19A-GFP TOR reporter in yeast; GFP response vs DMSO, % at 10 µM; hit rate 3% among 590; S. cerevisiae RPL19A-GFP strain, flow cytometry GFP, 3 h; hits give low values; 100% means same as DMSO wells; AID 2623; shares compounds with LAP4 TOR yeast;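 active = under 65% GFP response relative to DMSO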;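 also: median GFP channel fluorescence per well over the all cells gate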
CIT2 GFP CP2 – yeast CIT2-GFP TOR reporter modulation, second cherry pick. shares compounds with LAP4 TOR yeast. S. cerevisiae CIT2-GFP strain, flow cytometry GFP, 3 h; DMSO control wells read 100%. GFP response vs DMSO, % at 10 µM. hit rate 8% among 590. AID 2624;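 active = GFP response vs DMSO above about 150%, limit read from the data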;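 also: median green fluorescence per well over all gated yeast cells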
AGP1 GFP CP2 – yeast AGP1-GFP TOR reporter modulation, second cherry pick; shares compounds with LAP4 TOR yeast; S. cerevisiae AGP1-GFP strain, flow cytometry GFP, 3 h; percent response vs DMSO, % at 10 µM; 590 tested, under 10 active; AID 2643;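 active = over 150 percent of DMSO response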;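 also: median GFP channel fluorescence over all cells without mother daughter split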
Yeast autofluor – yeast s288c autofluorescence artifact, counter-screen; 610 tested, under 10 active; S. cerevisiae s288c, 520 nm autofluorescence, flow cytometry, 3 h; hits give high values; zero means same as solvent-only cells; shares compounds with LAP4 TOR yeast; AID 2757; fluorescence change (kMESF span) at 33 µM;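 active = fluorescence span over the dose series, or activity score, above about 33, limit read from the data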
s288c autofl DR – TOR screen hit shows autofluorescence in yeast s288c | S. cerevisiae s288c parental, compound autofluorescence, flow cytometry, 3 h | shares compounds with LAP4 TOR yeast | fluorescence change (span) at 33 µM | 110 tested, under 10 active;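 active = fluorescence change span, or the activity score built from it, above 25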
TORC1 bypass – stops wildtype yeast growth while TORC1 bypass cells still grow; S. cerevisiae BY4741 spot growth rating, 48-72 h; hits give low values; growth rating (0-3) at 30 µM; shares compounds with LAP4 TOR yeast; 120 tested, under 10 active; AID 504456;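 active = growth rating at most 1 for wild type yeast while the TORC1 bypass strain still grows fully, rated 3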
Numbers stand for hits; - = inactive; . = not tested or not shown.

SMILES	RPL19A-GFP yeast	CIT2-GFP yeast	LAP4 TOR yeast	AGP1-GFP MLPCN	Efflux pump mplx	MEP2-GFP yeast	LAP4-GFP pick2	MEP2-GFP pick2	RPL19A GFP CP2	CIT2 GFP CP2	AGP1 GFP CP2	Yeast autofluor	s288c autofl DR	TORC1 bypass
COc1ccc(N(CC(=O)N2CCN(Cc3ccccc3)CC2)S(C)(=O)=O)cc1OC	-	-	-	-	-	-	.	.	.	.	.	.	.	.
Cn1ncc(S(=O)(=O)Cc2ccccc2)c(Cl)c1=O	-	-	160.7	-	-	-	.	.	.	.	.	-	-	-
N#Cc1c2ccc([N+](=O)[O-])cc2[n+]([O-])n1-c1ccccc1	-	-	165	-	-	-	179	-	-	-	-	-	.	.
COC1=C(c2ccccc2)C(=O)c2ccccc2C1=O	-	-	-	-	-	-	.	.	.	.	.	.	.	.
CCOC(=O)c1cc(-c2ccc(/C=C3/C(=O)NC(=O)C(C#N)=C3C)o2)ccc1Cl	-	-	151.1	-	-	-	.	.	.	.	.	-	.	.
O=C(/C=C/c1ccccc1)c1cc(Br)ccc(=O)c1O	-	-	-	-	-	-	-	154	-	163	-	-	.	.
C/C(=N\NC(=O)c1ccc(C(C)(C)C)cc1)c1ccccn1	.	.	.	.	.	.	.	.	.	.	.	.	-	-
COC(=O)[C@]1(C)N[C@H](CN(C)S(=O)(=O)c2ccc(-c3ccccc3)cc2)[C@@H]2C(=O)N(C)C(=O)[C@@H]21	-	-	-	-	-	-	.	.	.	.	.	.	.	.
O=[N+]([O-])c1cc(Cl)c2cccnc2c1O	-	-	201.6	-	-	-	.	.	.	.	.	-	-	-
Cc1ccc(S(=O)(=O)c2ncccc2[N+](=O)[O-])cc1	-	-	199	-	-	-	.	.	.	.	.	-	-	-
O=C(O)CCS(=O)(=O)c1nc(-c2cccs2)cc(C(F)(F)F)n1	-	-	-	-	-	-	.	.	.	.	.	.	.	.
Cc1sc(NC(=O)/C=C/c2ccco2)c(C(=O)O)c1C	-	-	-	-	-	-	.	.	.	.	.	.	.	.
Cc1ccc(NC(=O)N2CCC(NC(=O)c3cccc(F)c3)CC2)cc1	-	-	-	-	-	-	.	.	.	.	.	.	.	.
Nc1ccccc1C#CC(=O)c1ccccc1	-	-	227.7	-	-	-	179.4	-	-	-	-	-	.	.
Cc1ccc2[nH]cc(C(=O)NCc3cccs3)c(=O)c2c1	-	-	-	-	-	-	.	.	.	.	.	.	.	.
Oc1c(I)cc(Cl)c2cccnc12	-	-	286.0	-	-	-	226.0	216.3	-	176.4	-	-	-	-
O=C(NOC(=O)c1ccccc1)c1ccccc1	-	-	164	-	-	-	.	.	.	.	.	-	.	.
CNc1nc(N)cc(Nc2cccc(Cl)c2)n1	.	.	.	.	.	.	.	.	.	.	.	.	.	-
Cc1ccc2nc(-c3ccccc3)cn2c1	-	-	-	-	-	-	.	.	.	.	.	.	.	.
